Screening results deposited in PubChem by several laboratories.
Hits are enriched below; roughly 5.4% of the tested compounds scored in any of these assays.
Mdm2-MdmX inh = inhibitors of human Mdm2/MdmX interaction | O15151+Q00987 | SaOS-2 split-luciferase Mdm2/MdmX complementation, luminescence | inhibition, % at 8 µM | hit rate 3% among 330,000 | AID 485346;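 active = inhibition of at least 50% at 8 µM in the primary screen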
MPTP inh = inhibitors of mitochondrial permeability transition pore. isolated mouse mitochondria, Ca2+ swelling absorbance, 30 min. inhibition, % at 10 µM. hit rate 1.4% among 360,000;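 active = inhibition of 50% or more, scaled per plate between neutral and stimulator controls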;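 also: 0% = DMSO wells given calcium and 100% = 1 mM EGTA wells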
CSC inhib = blocks cancer stem cells | cancer stem cell-like cells viability, luminescence | inhibition, % at 7.5 µM | hit rate 1.1% among 300,000; in the data active = inhibition above about 75%; tested in HMLE shEcad cells
SKKanGAS inh = SKKanGAS growth inhibition. S. pyogenes SKKanGAS, kanamycin growth, BacTiter-Glo, 6 h. inhibition, % at 7.5 µM. hit rate 1.3% among 300,000. AID 1662;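 active = mean replicate score, as percent of positive control median, at least 50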;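 also: strain carries kanamycin resistance gene driven by streptokinase promoter and grows in 40 µg/ml kanamycin; loss of luminescence reflects streptokinase promoter inhibition or plain growth inhibition; 0% = median of DMSO wells and 100% = positive control at its reference dose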
Calb FLC = affects C. albicans growth with fluconazole | C. albicans CaCi-2 (fluconazole-resistant clinical isolate) + fluconazole, Alamar Blue growth, 48 h | hit rate 0.57% among 300,000 | growth inhibition, % (test concentration not listed);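 active = growth inhibition above about 58% in most replicates, limit read from the data, passing the limit was not always enough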;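 also: all wells also contain fluconazole at 8 µg/ml as a sub-toxic cotreatment; 0% = median of DMSO wells and 100% = median of geldanamycin control wells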
Beta cell apopt = beta cell apoptosis inhibition. AID 435005. INS-1E cytokine-induced death, ATP luminescence, 48 h; percent of positive-control rescue, neutral wells zero. hit rate 0.8% among 300,000. protection from apoptosis, % (no concentration beside the values);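 active = Every replicate reaches about 75%, or at least half do and their mean reaches it too, limit read from the data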;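 also: 0% = cytokine-treated negative control wells and 100% = positive control rescue; higher means more ATP so stronger rescue from cytokine killing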
Mdm2 MdmX conf = confirmation of human Mdm2/MdmX interaction inhibitors; AID 489028; inhibition, % at 8 µM; Mdm2-MdmX binding, luminescent assay; hit rate 55% among 10,000; shares compounds with Mdm2-MdmX inh; in the data active = inhibition above about 40%
Full FLuc ctr = inhibits full-length luciferase, flagging false Mdm2/MdmX hits; shares compounds with Mdm2-MdmX inh; SaOS-2 full-length luciferase counterscreen, luminescence; inhibition, % at 8 µM; hit rate 77% among 6,200;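 active = mean inhibition at 8 µM reaching about 37%, which flags the compound as non-specific, limit read from the data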;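 also: p53-null SaOS-2 cells with luciferase driven by a doxycycline-inducible promoter; compound on cells about two nights before reading with doxycycline added after day one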
* hit, by the source's call; ? = inconclusive; . = not tested or not shown.

SMILES | Mdm2-MdmX inh | MPTP inh | CSC inhib | SKKanGAS inh | Calb FLC | Beta cell apopt | Mdm2 MdmX conf | Full FLuc ctr
O=C1c2ccc3c4c(ccc(c24)C(=O)N1c1ccc(O)cc1)C(=O)N(c1ccc(O)cc1)C3=O | 63.1* | -0.8 | -11.3 | ? | -5.4 | 67.9 | 17.1 | .
Cc1nc2c3cc(F)ccc3n(CCN3CCCCC3)c2s1 | 55.6* | -0.1 | 64.6 | -0.9 | 4.2 | 60.5 | 56.1* | 68.2*
O=C(NCc1ccc2c(c1)OCO2)c1nc(S(=O)(=O)Cc2ccccc2)ncc1Cl | 63.0* | 0.1 | . | -3.3 | 7.8 | . | 44.9* | 13.8
COC(=O)c1ccccc1S(=O)(=O)N1CCC(C(=O)Nc2ccccc2N2CCOCC2)CC1 | . | -0.1 | . | . | . | . | . | .
Cc1ccc(S(=O)(=O)c2nc(S(=O)(=O)c3ccccc3)sc2N2CCN(C)CC2)cc1 | 60.8* | 1.0 | . | -0.3 | -7.9 | . | 46.7* | 23.7
Cc1cc(C)cc(SCc2noc(C(=O)NCC3CC3)c2C(=O)NCC2CC2)c1 | 4.9 | . | 32.3 | 30.2 | -1.4 | 0.8 | . | .
Cc1cc(NC(=O)COC(=O)c2ccccc2NCCO)no1 | -6.9 | -0.6 | -13.3 | . | . | -9.4 | . | .
CCOc1ccccc1NC(=O)Nc1ccccn1 | 6.9 | 1.3 | -3.9 | -6.9 | -2.0 | -6.7 | . | .
CN(C)S(=O)(=O)N(CC(=O)Nc1ccc(S(=O)(=O)N2CCCC2)cc1)c1ccccc1 | 13.5 | -0.8 | -9.2 | -0.4 | -0.3 | 3.0 | . | .
COc1ccccc1C(=O)Nc1ccccc1SC(=O)c1ccccc1OC | 62.6* | 4.6 | 58.2 | 22.4 | -2.0 | 29.3 | 39.9 | 90.5*
O=C1C=C(c2ccc3ncccc3c2)C[C@@H](c2ccc(F)cc2)C1 | 32.2 | -2.5 | 18.1 | . | . | 9.0 | . | .
C=CCOc1ccccc1C(=O)/C=C1/C(=O)Nc2ccccc21 | 77.6* | -0.3 | 51.0 | 13.5 | -14.0 | -4.1 | -6.2 | .
COC(=O)C1=C(C)N(Cc2ccccc2)C(=NCc2ccc(OC)cc2)N[C@H]1c1cccc(F)c1 | 87.5* | 0.1 | 13.8 | 14.8 | 11.3 | 4.5 | 46.7* | 56.7*
CCc1ccc2[nH]c(=O)c(CN(Cc3ccc4c(c3)OCO4)Cc3nnnn3C3CCCC3)cc2c1 | 63.5* | 1.9 | 0.6 | 20.8 | -15.3 | 24.9 | 12.2 | .
CC(C)Sc1nc(C(F)(F)F)cc(=O)n1-c1ccccc1 | 6.9 | 3.8 | -11.0 | -0.9 | 16.6 | 3.9 | . | .
O=C1CC(c2ccccc2F)c2cc3c(cc2N1)CCC3 (stereo unspecified) | 58.0* | -0.2 | . | 2.9 | 10.6 | . | 58.0* | 57.2*
CN1C(=O)c2cccc3c(S(=O)(=O)NCc4ccco4)ccc1c23 | 21.0 | 1.3 | -0.5 | 10.6 | 38.3 | 5.5 | . | .
CCOc1ccccc1N1CCN(CC(=O)Nc2ccccc2C(=O)NC2CC2)CC1 | -0.6 | 0.6 | . | . | . | . | . | .
O=C(Cc1csc(Nc2nc(=S)[nH]c3ccccc23)n1)NCc1cccc(Cl)c1 | 85.3* | 1.0 | -6.3 | . | . | 3.3 | 17.6 | .
c1cncc(CNc2ncnc3ccc(-c4ccoc4)cc23)c1 | 70.4* | -2.1 | -2.0 | . | . | -11.1 | 69.4* | 51.3*
O=C(Nc1nccs1)c1cc([N+](=O)[O-])ccc1Cl | 44.5 | 1.2 | 5.6 | 0.0 | -1.5 | -5.4 | . | .
CCCCCOC(=O)CSc1nnc(-c2cc(OC)c(OC)c(OC)c2)o1 | 23.8 | -0.9 | . | 1.7 | 3.6 | -10.9 | . | .
C=CCSc1nc2ccccc2n1C(=O)/C=C/c1cc(OC)c(OC)c(OC)c1 | 100.2* | -0.8 | . | -1.4 | -31.3 | -7.2 | 94.9* | 3.3
CC(C)[C@]1(c2ccc(Cl)cc2)ON(c2ccccc2C(F)(F)F)C1=O | 68.0* | . | 57.5 | . | . | 2.0 | 33.9 | 56.2*
O=C(N/N=C/c1c[nH]c2ccccc12)c1cc(Br)ccc1O | -14.2 | 3.4 | 1.1 | -0.5 | 12.8 | . | . | .
CCOC(=O)N/N=C(/C)c1ccc([N+](=O)[O-])o1 | 37.5 | -0.1 | -8.2 | 5.6 | 18.9 | -4.9 | . | .
